# Source: ChEMBL document CHEMBL4888484, “Replenishing the malaria drug discovery pipeline: Screening and hit evaluation of the MMV Hit Generation Library 1 (HGL1) against asexual blood stage Plasmodium falciparum ,using a nano luciferase reporter read-out” (2022)
# Hit rate of the full screen: of about 4,800 compounds, about 420 (8.8%) showed an effect of 50% or more. Shown is part of a subset that was picked to be rich in strong results.
# Tested on: Plasmodium falciparum
# Test: Confirmatory screen in NF54 nanoGlo assay, in single point, at 2uM, 72h
# Assay type: functional, Erythrocyte
# Details: timepoint 72 hour
row,Structure (SMILES),% Inhibition
1,Cc1c(NC(=O)CC(C)(C)CC(=O)N2CCN(c3ccccc3F)CC2)c(=O)n(-c2ccccc2)n1C,2%
2,CC(C)(NCCc1c[nH]c2ccccc12)c1nnnn1Cc1cccnc1,3%
3,CC[C@H]1Cn2c(C(=O)NCc3ccc4c(c3)OCO4)cc3c(Cl)ccc(c32)O1,-11%
4,O=C(COc1ccccc1)N1CC(n2cnnc2C2CC2)C1,-11%
5,Cc1ccc(CNC(=O)c2csnn2)n1C,-1%
6,Cc1ccccc1Nc1c(-c2c[nH]c3ccccc23)nc2ncccn12,1%
7,O=C(Cc1ccc(N(Cc2cccc(F)c2)C(=O)C2CCCC2)cc1)NCCN1CCCCC1,54%
8,Cc1c(-c2nn(-c3ccccc3)c(-c3cnn(C)c3C)c2Cl)cnn1C,-4%
9,CC[C@H]1Cn2c(C(=O)N3CCN(c4ccccn4)CC3)cc3c(Cl)ccc(c32)O1,-8%
10,Cn1c(=O)c2ccnn2c2ccc(C(=O)NC3CCN(Cc4ccccc4)CC3)cc21,23%
11,Cc1ccc(N2CCCC2)c(C(=O)N2CCN(Cc3c(C)nc4cc(C)ccn34)CC2)c1,3%
12,COc1cc2c(cc1OC)CN(c1noc(-c3ccccc3)n1)CC2,-5%
13,Cc1cc(C)c2ccc3ccccc3c2n1,-4%
14,Cc1ccc(C(=O)OCC(=O)Nc2ccc3c(c2)OCO3)cn1,-2%
15,Cc1cc2c(cc1C)[C@H](C(=O)Nc1cc(C(N)=O)ccc1Cl)CO2,-1%
16,O=C(NCCc1cc(F)cc(F)c1)C1CC2CCC1C2 (stereo not drawn),0%
17,NC(=O)C1CCN(C(=O)Nc2nc(C(F)(F)F)cs2)CC1,5%
18,Cn1nnc(Cn2nnc(-c3ccccc3)n2)n1,-11%
19,CC[n+]1c(C)n(C2CCCCC2)c2ccc(C(=O)OC)cc21,0%
20,O=S(=O)(c1ccc(Cl)cc1)N1CCN(C2CCCC2)CC1,2%
21,CNC(=O)c1cc(N2CCN(c3ncc(C(F)(F)F)cc3Cl)CC2)ccc1NC(=O)c1ccccc1Cl,7%
22,CCOc1cc(CNc2cccc3ccccc23)cc(Br)c1OCC(=O)NC(C)(C)C,89%
23,COc1cccc(-c2ccc(=O)n(CCC(=O)N3CCN(Cc4ccc5c(c4)OCO5)CC3)n2)c1,1%
24,COc1ccc(C(=O)CN2C=CCC=C2c2nc(-c3ccc(Cl)cc3)cs2)cc1,72%
25,Cc1nn(C)c(C)c1S(=O)(=O)N1CCCN(c2ccc(F)c(F)c2)CC1,3%
26,CCc1cc(N2C[C@@H]3NC(=O)CN(C)Cc4ccc(OC)c(c4)Oc4cccc(c4)CO[C@H]3C2)nc(N(C)C)n1,60%

row,Structure (SMILES),% Inhibition
1,O=C(CNC(=O)[C@H]1CC[C@H](CNS(=O)(=O)c2ccccc2)CC1)N1CCN(c2ccccc2)CC1,4%
2,CCC1(CC)CN(C(=O)c2ccn(C)c(=O)c2)c2ccccc21,2%
3,Cc1ccc(Cc2nn3c(C4CCN(S(C)(=O)=O)CC4)nnc3s2)cc1C,-8%
4,CCn1cc(C(=O)O)c(=O)c2cc(F)c(N3CCN(S(=O)(=O)c4ccccc4)CC3)cc21,-10%
5,CCc1ccc(C2=C[C@@H](c3cccc(OC)c3)n3ncc(C(=O)Nc4ccc(C)cc4)c3N2)cc1,70%
6,CCC1CN2CCCC2CN1C(=O)Nc1nc2ccccc2s1 (stereo not drawn),-1%
7,O=C(NCC1CC1)c1cn[nH]c1-c1ccccc1,-1%
8,O=c1[nH]c2ccccc2c(NCc2ccccc2)c1N1CCN(c2ccccc2)CC1,5%
9,Cn1n[n+](CCCCC(Cl)(Cl)Cl)c2ccccc21,53%
10,COc1ccc(C(=O)C[n+]2cc(-c3ccc(OC)cc3)n3c2CCCC3)cc1,60%
11,O=C(CNC(=O)c1ccc(C(F)(F)F)cc1)Nc1cnc2c(c1)COCC2,-1%
12,c1ccc(Oc2ccnc(NCC34COCCN3CCOC4)n2)cc1,-10%
13,COc1cccc(-c2cc(C(=O)Nc3ccc(F)c(Cl)c3)c3c(C)nn(C)c3n2)c1,-4%
14,COc1ccc(Cl)cc1NC(=O)Cc1c(C)nc2nc(-c3ccccc3C)nn2c1C,-2%
15,COc1ccnc(N2CCc3nn(C(C)C)c(=O)cc3C2)n1,-4%
16,CC(C)c1ccc(-c2nc(CN3CCCCC3)cc(CN3CCCCC3)c2O)cc1,96%
17,FC(F)Oc1cccc(-c2cc(C(F)(F)F)c3c(-c4ccc5c(c4)OCO5)noc3n2)c1,8%
18,COc1cc(C(=O)NC2CCCCC2)cc2occc12,-8%
19,CC1(C)C(=O)NCCN1C(=O)c1cccc2ccccc12,5%
20,O=C(Cc1ccc(N(Cc2cccc(F)c2)C(=O)C2CCCC2)cc1)NCCN1CCCC1,21%
21,CCn1cc(C)c(C(=O)O)c1CC(=O)NCc1ccc(F)cc1,-12%
22,Cc1c(C)n(C[C@@H](O)CNC2CCCC2)c2c(Cl)cccc12,-1%
23,CC(C)N(CCCNC(=O)c1cnn2c3c(cnc12)CCCCCC3)Cc1ccccc1,0%
24,CC(=O)N1CCC(Nc2ccc3c(c2)CCC(=O)N3)CC1,-17%
25,Cc1cccc2c(-c3cc(N)nc(N)n3)c[nH]c12,85%
26,CN1CCc2ncnc(Nc3ccc4nc(N5CCCC5)sc4c3)c2C1,2%

row,Structure (SMILES),% Inhibition
1,Cc1csc([C@@H](C#N)C(=O)c2ccncc2)n1,-11%
2,Cc1nn(-c2nc3ccccc3[nH]2)c(O)c1CCC(C)C,68%
3,Cc1ccc(NCc2ncccn2)cc1OCC1CCCCC1,1%
4,O=C(c1ccco1)N1CC(n2cnnc2[C@@H]2CCCO2)C1,-2%
5,O=S(=O)(Nc1nncs1)c1cccs1,-10%
6,CC(C)(C)OC(=O)NC1CCN(c2ncc(C(=O)NCc3ccc(F)c(Cl)c3)c(N)n2)CC1,-17%
7,Clc1ccc(-c2noc(C3CNC3)n2)cc1,21%
8,O=S(=O)(c1ccco1)N1CC[C@H](Oc2ccccc2)C1,2%
9,COc1ccc(N2CCN(Cc3cc(-c4ccc(Cl)cc4)no3)CC2)cc1,-22%
10,CC(C)NC(=O)C(=O)Nc1nccs1,-14%
11,CCN1CCN(C(=O)c2ccccc2N2CCC(NC(=O)c3cccc(Br)c3)CC2)CC1,44%
12,O=C(Nc1cccc2ccccc12)c1nn[nH]c1NS(=O)(=O)c1ccccc1,-9%
13,CC(C)N1CCO[C@H](C(=O)Nc2c[nH]nc2-c2ccccc2)C1,-5%
14,COc1ccc(CNC(=O)[C@H](C)n2ccc3cc(S(=O)(=O)N4CCCC4)ccc32)cc1OC,0%
15,COc1ccc([C@@H]2CN(S(=O)(=O)c3ccc(OC)cc3)CCN2C)cc1,1%
16,CC(C)(CNC(=O)[C@](C)(N)c1ccccc1)C(=O)O,-11%
17,O=C1c2ccccc2C(c2ccc(NC(=O)c3cccc4ccccc34)cc2)(c2ccc(NC(=O)c3cccc4ccccc34)cc2)c2ccccc21,83%
18,COc1ccc2oc(-c3ccc(CNC(=O)c4ccccc4)cc3)nc2c1,-5%
19,CC(C)[C@@H]1CN(C(=O)c2ccncc2)c2ccccc2N1,-7%
20,COc1cccc(Cn2nc3ccc(S(=O)(=O)N4CCCC4)cn3c2=O)c1,2%
21,Cc1ccc(C2=C[C@@H](c3ccc(Cl)cc3)n3nc(NC(=O)c4ccccc4)nc3N2)cc1,94%
22,Cc1cccc(C(=O)ON2C(=O)CCC2=O)c1,-11%
23,CN(CCCNC(=O)Cc1n[nH]c(=O)c2ccccc12)Cc1ccccc1,-2%
24,COc1cccc(Oc2nc(N3CCN(C)CC3)nc3c2CN(C(=O)Nc2ccccc2)CC3)c1,5%
25,CCc1n[nH]c(C(=O)N2CC3CCCN3CC2CC)c1Br (stereo not drawn),7%
26,O=C(NCc1cc(F)cc(F)c1)c1csc(C(=O)NC2CC2)n1,-6%

row,Structure (SMILES),% Inhibition
1,Cc1ccc(OCC(=O)Nc2ccc(N3CCn4c(nc5ccccc54)C3)cc2Cl)cc1,-17%
2,O=C(Nc1nncs1)c1cccc(C(=O)Nc2nncs2)n1,68%
3,Cc1cc(C)c(OC(=O)c2ccc(Cl)cc2Cl)c(CNC(=O)c2ccccc2)c1,-16%
4,COCC[C@](C)(O)CNC(=O)Nc1ccccc1,1%
5,COC(=O)[C@@H](NC(=O)NC1CCCCC1)C(C)(C)C,-2%
6,CCn1cc(CN2C(=O)C3CCCCC3C2=O)c(C)n1 (stereo not drawn),-3%
7,O=C(NCc1ccco1)[C@H]1CCCN(c2nc3ccccc3n(Cc3ccccc3)c2=O)C1,4%
8,COc1ccc(C(=O)N2CC[C@H](CC(=O)N3CCOCC3)C2)cc1,-9%
9,Cc1cccc(C(=O)Nc2nc3cc4sc(NC(=O)c5cccc(C)c5)nc4cc3s2)c1,7%
10,CC1CCCC(N2C(=O)c3ccccc3C2NCc2ccccc2)C1C (stereo not drawn),0%
11,COc1c[nH]c(C(=O)NC2CCN(Cc3ccccc3)CC2)cc1=O,5%
12,Cc1ccsc1-c1noc([C@@H]2COCCN2C)n1,-7%
13,CCc1cc(C(=O)N2CCC3(CC2)C[C@H](c2ccccc2)C(=O)N3C)no1,-8%
14,O=C(CNC(=O)OCc1ccccc1)Nc1ccc(F)cc1,-12%
15,CC(C)C(NC(=O)COc1ccccc1)C(=O)NCC(c1ccccc1Cl)c1c[nH]c2ccccc12 (stereo not drawn),69%
16,CC(=O)c1cccc(S(=O)(=O)N2CCN(C(=O)c3ccc4c(c3)CCC4)CC2)c1,2%
17,Cn1cc(-c2ccc(Cl)cc2)c2ncn(CC(=O)Nc3cccc(Cl)c3)c(=O)c21,-5%
18,Cc1c(C)n(C[C@H](O)Cn2c(C(F)(F)F)nc3ccccc32)c2c(Cl)cccc12,-6%
19,CN(C)C(=O)c1cc2c(s1)CC[C@H](C(=O)NCCN1CCOCC1)C2,6%
20,COc1cccc([C@H]2CC(=O)Nc3c2cnn3C)c1,-8%
21,COc1ccc(-c2nn3c(N4CCN(CC=Cc5ccccc5)CC4)cc(C)nc3c2C)cc1OC,55%
22,Cc1cccc(OC[C@@H](O)Cn2cnc(C)c(C)c2=O)c1,5%
23,COC[C@@H]1CCCN1c1ccc2c(c1)CNCC(=O)N1CC[C@@H](CC(=O)NCCN3CCOCC3)[C@@H](/C=C/CO2)C1,-13%
24,Nc1nc(N2CCN(c3ccc(F)c(Cl)c3)CC2)cc([C@H]2C[C@@H](N)C2)n1,32%
25,CC(C)(C)OC(=O)Nc1cccc(N)n1,1%
